The whole screen tested about 78,000 compounds, of which about 1,800 (2.3%) were called active. About 27% were inconclusive and are not listed. Cut-off read from the data, not from the text of the source: active = inhibition above about 30%; inconclusive = mostly about 10% to 28%; inactive = weaker than that. What follows is part of a selection rich in actives, with near analogues and random picks from the rest.
Molecular target: Interleukin-1 receptor-like 1 (Homo sapiens) (UniProt Q01638)
Assay: blocks human ST2 binding to IL-33, primary screen, biochemical, AlphaLISA (AID 1259354)
Details: AlphaLISA ST2-Fc/biotin-IL-33 interaction, 1 h; at 17 µM, stronger effect = higher value

Chain of Interleukin-1 receptor-like 1 (Homo sapiens) (Q01638 whole entry, looked up): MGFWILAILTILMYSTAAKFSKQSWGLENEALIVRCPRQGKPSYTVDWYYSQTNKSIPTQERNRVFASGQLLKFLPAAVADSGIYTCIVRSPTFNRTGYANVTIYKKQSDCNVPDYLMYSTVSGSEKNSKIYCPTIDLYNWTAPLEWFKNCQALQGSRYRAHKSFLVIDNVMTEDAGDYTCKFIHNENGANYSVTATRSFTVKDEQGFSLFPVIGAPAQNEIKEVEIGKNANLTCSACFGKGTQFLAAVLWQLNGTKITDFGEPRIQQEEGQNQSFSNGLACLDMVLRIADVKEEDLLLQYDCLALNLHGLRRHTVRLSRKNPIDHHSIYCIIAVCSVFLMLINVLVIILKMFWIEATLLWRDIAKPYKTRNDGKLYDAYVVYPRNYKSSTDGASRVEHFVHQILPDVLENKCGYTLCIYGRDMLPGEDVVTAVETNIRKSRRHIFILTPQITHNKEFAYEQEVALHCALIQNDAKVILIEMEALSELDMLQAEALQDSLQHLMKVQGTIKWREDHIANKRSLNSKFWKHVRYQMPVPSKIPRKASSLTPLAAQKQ

Compound | inhibition
O=C(Nc1nc2c(cc3c4c(cccc42)CC3)s1)c1ccc(S(=O)(=O)N2CCOCC2)cc1 | inactive
COc1ccc(S(=O)(=O)Nc2c(C)n(C)n(-c3ccccc3)c2=O)cc1 | inactive
O=[N+]([O-])c1ccccc1S(=O)(=O)Nc1cccc2cccnc12 | 33% (active)
CC1=NN(Cc2ccccc2)C(=O)/C1=C/c1ccc(N(C)C)cc1 | 44% (active)
CCOc1cc(/C=C2\C(=O)NC(=O)N(c3ccc(Br)cc3)C2=O)ccc1O | inactive
CCn1c(=O)cc(O)c2ccccc21 | 85% (active)
Cc1ccc(Sc2c(C)nn(C(=O)c3ccc([N+](=O)[O-])cc3)c2C)cc1 | 60% (active)
O=c1oc2ccccc2c(O)c1C=Nc1ccc(I)cc1 | inactive
CN1CCCC2(CC1)CCN(C(=O)c1cc3ccccc3n(C)c1=O)CC2 | inactive
Cc1cc(/C=C2/C(=O)NC(=O)N(C)C2=O)c(C)n1-c1ccc(Cl)c(Cl)c1 | 34% (active)
CN1C(N)=NC(=O)/C1=C/c1cc(Br)c(O)c(Br)c1 | inactive
COc1ccc([N+](=O)[O-])cc1NC(=O)c1ccc(-c2ccccc2)cc1 | inactive
Cc1cc(C(=O)N(CC2CCN(C3Cc4ccccc4C3)CC2)CC2CCCO2)nc(C)n1 (stereo not drawn) | inactive
CC1CCc2nc(NC(=O)c3ccc(S(=O)(=O)N4CCc5ccccc54)cc3)sc2C1 (stereo not drawn) | 30% (active)
COc1ccc(NS(=O)(=O)c2ccc(Cl)cc2)cc1 | inactive
Cc1cc(NC(=O)C(NS(=O)(=O)c2cccs2)C(C)C)ccc1Br (stereo not drawn) | inactive
CCCOc1ccc(CC(=O)O)cc1OC | inactive
COc1ccccc1NC(NC(=O)c1cccc(Cl)c1)C(Cl)(Cl)Cl (stereo not drawn) | inactive
CC(C(=O)NC1CC1)N1CCc2[nH]nc(C(c3ccccc3)c3ccccc3)c2C1 (stereo not drawn) | 97% (active)
Cc1nn(C(=O)/C=C/c2ccccc2)c(C)c1Sc1ccccc1 | 39% (active)
Cc1ccc(-n2c(SCC(=O)Nc3ccccc3C(F)(F)F)nc3c(c2=O)SCC3)cc1 | inactive
COc1ccc(CCNS(=O)(=O)c2cccc3cccnc23)cc1OC | inactive
N#Cc1c(SCC(=O)Nc2ccccc2)ncc2cc3ccccc3nc12 | 32% (active)

Compound | inhibition
Cc1c(F)cccc1NC(=O)C(C)Oc1ccc(Cl)cc1Cl (stereo not drawn) | inactive
CC1=Nc2c(ccc3cccnc23)C1(C)C | 36% (active)
COC(=O)CNS(=O)(=O)c1ccc(OC)cc1 | inactive
O=C(c1ccccc1Cl)N1CCCCC1 | inactive
CN(C)c1ccc(/C=C\c2nc3ccccc3c(=O)n2-c2ccc(C(=O)O)cc2)cc1 | inactive
COc1ccc(CC(=O)Nc2ccc(-c3nnc(-c4ccccc4)o3)cc2)cc1 | inactive
Cc1cc(NC(=O)c2ccccc2Cl)nc2c1c(=O)oc1ccccc12 | inactive
O=C(O)c1cccc(N=Cc2nc(-c3ccc(Br)cc3)oc2O)c1 | inactive
Cc1nc(CC(=O)NCCc2csc(-c3cccnc3)n2)cs1 | inactive
Cc1ccc(C(=O)N2N=C(c3ccccc3)CC2c2ccccc2)cc1 (stereo not drawn) | inactive
O=C(Nc1ccc([N+](=O)[O-])cc1)c1ccc(Br)cc1 | inactive
Cc1ccccc1CC1(C(=O)O)CCCN(c2cc(C3CC3)ncn2)C1 (stereo not drawn) | inactive
COc1ccc(C(=O)Nc2c3c(nn2-c2ccc(F)cc2)CS(=O)C3)c(OC)c1 (stereo not drawn) | inactive
O=C(Nc1ncnc2sc3c(c12)CCCC3)c1ccccc1 | inactive
Cc1nonc1C1CCCN1Cc1cnc(S(=O)(=O)C(C)C)n1Cc1ccccc1F (stereo not drawn) | inactive
Cc1cc(Cl)ccc1NC(=O)COc1ccc([N+](=O)[O-])cc1 | inactive
COC(=O)c1nc2n(n1)C(c1ccc(F)cc1)C1=C(CCCC1=O)N2 (stereo not drawn) | inactive
CN1CCN(C(=O)CC2(c3ccccc3Cl)CC(=O)N(C3CCCC3)C2=O)[C@@H](c2ccccc2)C1 (stereo partly drawn) | inactive
CN(C)CCCNc1c2c(c(C#N)c3nc4ccccc4n13)CCC2 | 51% (active)
O=c1c2c(nc(SCc3ccccc3)n1-c1ccc(Br)cc1)CCS2 | inactive
O=c1nc2cc3[nH]c4c(=O)c5ccccc5c4[nH]c3cc2n1 | 46% (active)
FC(F)(F)c1ccnc(NCc2cccnc2-n2ccnc2)c1 | inactive
COc1ccc(/C=C2\SC(=O)N(c3ccc(C)cc3)C2=O)cc1 | inactive

Compound | inhibition
CC(C)c1ccc(NC2CCCN(C(=O)CCc3nc(-c4ccccc4)no3)C2)cc1 (stereo not drawn) | inactive
O=C(Nc1nnc(-c2cccs2)o1)c1ccc(S(=O)(=O)N2CCCc3ccccc32)cc1 | inactive
COc1ccc(C2CC(c3ccc([N+](=O)[O-])cc3)=NN2)cc1 (stereo not drawn) | 30% (active)
CCCCN(CC)S(=O)(=O)c1ccc2[nH]c(=O)cc(C(=O)NC3CCCCC3C)c2c1 (stereo not drawn) | inactive
COc1ccc(S(=O)(=O)NC(c2ccccc2)c2ccccc2)cc1 | inactive
Cc1cccc(C)c1OCC(=O)Nc1ccc([N+](=O)[O-])cc1 | inactive
O=C(O)Cn1c2ccccc2c2cc(Cl)ccc21 | inactive
CN(Cc1ccccc1)C(=O)c1cc(-c2ccc(Cl)cc2)on1 | inactive
c1cc(-c2nc3ccncc3[nH]2)ccn1 | inactive
COc1cc2c(cc1OC)[C@H]1CN3CCc4cc(OC)c(OC)cc4[C@@H]3CN1CC2 | inactive
CC(C)NC(=O)C(CCO)NC(C)C (stereo not drawn) | inactive
COc1ccc(N2CN=c3s/c(=C\c4ccccn4)c(=O)n3C2)cc1 | 32% (active)
O=C1C(Nc2ccc(O)cc2)=C(n2nnc3ccccc32)C(=O)c2ccccc21 | 47% (active)
Cc1cc2c(Nc3cccc(Cl)c3C)ncnc2s1 | inactive
O=C(CN1CCN(Cc2ccc(F)cc2)C1=O)NCC1CCCO1 (stereo not drawn) | inactive
Clc1ccc(-c2csc(Nc3ncccn3)n2)cc1 | inactive
CC(C)CN(CC(C)C)S(=O)(=O)c1ccc(C(=O)Nc2sc3c(c2C#N)CCC3)cc1 | inactive
COc1ccc(S(=O)(=O)ON=C2C=CC(=O)C=C2)cc1 | 32% (active)
CCN1CC(NC2CCN(c3ccc(OC)cc3)CC2)CC1=O (stereo not drawn) | inactive
CCC1=Nc2cc(C(=O)NCCN(CC)CC)ccc2Sc2ccc(C)cc21 | inactive
COc1ccc(C2=N/C(=C\c3ccc(C(C)C)cc3)C(=O)O2)cc1[N+](=O)[O-] | inactive
Cc1cccc(OCC(=O)Nc2cc(C(F)(F)F)ccc2Cl)c1 | inactive
